Measurements reported in PubChem BioAssay AID1240 (Sanford-Burnham Center for Chemical Genomics, 2008).
The campaign covered roughly 50,000 compounds. About 800 (1.6%) showed an effect of 50% or more. Only a selection was taken, and strong results are over-represented in it overall.

Target: Bcl-2-like protein 10 (Homo sapiens) (UniProt Q9HD36)
Assay: TR3 peptide-Bcl-B binding displacers, biochemical primary FP assay, phenotype converters (AID 1240);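 further: 0% = Bcl-B with tracer peptide and DMSO and 100% = tracer peptide lacking Bcl-B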
Conditions: GST-Bcl-B / FITC-TR3 peptide fluorescence polarization; stronger effect = higher value; compound at 3.75 mg/L

Chain of Bcl-2-like protein 10 (Homo sapiens) (Q9HD36 whole entry, looked up): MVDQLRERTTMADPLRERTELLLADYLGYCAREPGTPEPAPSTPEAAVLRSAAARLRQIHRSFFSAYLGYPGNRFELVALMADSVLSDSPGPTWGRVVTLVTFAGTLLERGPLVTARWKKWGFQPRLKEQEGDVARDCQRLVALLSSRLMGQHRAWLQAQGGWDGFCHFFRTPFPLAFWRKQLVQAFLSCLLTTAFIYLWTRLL

SMILES	displacement
O=C(O)c1ccc(-c2ccc(C=C3C(=O)c4ccccc4C3=O)o2)cc1Cl	25.2%
COc1ccc(/C=C2\N=C(c3ccccc3F)OC2=O)c(OC)c1	72.1%
COc1ccc2c(c1)OCC/C2=N\OC(=O)c1ccccc1OC	-7.8%
CN1CCN(Cc2c(O)ccc3cc(-c4nc5ccccc5[nH]4)c(=O)oc23)CC1	125%
O=C(NC(NC(=S)Nc1cccc2ccccc12)C(Cl)(Cl)Cl)c1ccccc1 (stereo not given)	18.6%
COc1ccccc1C(=O)N1CCN(Cc2ccccc2[N+](=O)[O-])CC1	1.5%
Cc1ccc(NC(=S)NN2CCN(C)CC2)cc1	5.2%
CCn1nnnc1-c1ccc(OC)c(S(=O)(=O)Nc2ccc(F)cc2)c1	6.1%
N#C/C(=C/c1ccc(F)cc1)C(=O)Nc1cccc(Br)c1	-19.5%
O=C(O)CCN1C(=O)/C(=C\c2ccc3c(c2)OCO3)SC1=S	-2.7%
Cc1cccc(N/C=C/C(=O)c2ccc(Cl)cc2)c1	-2.2%
CCOc1c(Br)cc(/C=C2N=C(/C=C/c3ccccc3)OC/2=O)cc1OC	105%
CCOC(=O)C1=C(C)N=c2s/c(=C\c3ccc(N(C)C)o3)c(=O)n2C1c1ccc(F)cc1 (stereo not given)	-22.6%
CN(C)c1ccnc2sc(C(=O)c3ccc(Br)cc3)c(N)c12	10%
O=C1NC(=O)N(c2ccccc2)C(=O)/C1=C\c1cccn1-c1cccc([N+](=O)[O-])c1	-2.6%
O=C(NCC1CCS(=O)(=O)C1)OC1CCCCC1 (stereo not given)	2%
O=S(=O)(Nc1ccc(O)cc1)c1cc(Cl)ccc1Cl	-0.2%
COc1ccccc1-n1cnc2cc(NC(C)=O)ccc21	14.7%
N#C/C(=C/c1ccccc1)C(=O)Nc1ccc(Cl)c(Cl)c1	1.5%
Cc1ccc(N2C(=O)NC(=O)/C(=C\c3ccc(N(C)C)o3)C2=O)cc1	-134%
COC(=O)CN1C(=O)/C(=C/c2ccc(OCc3ccccc3Cl)c(OC)c2)SC1=S	10.3%
Cc1c(NC(=O)c2ccc(-c3cccc([N+](=O)[O-])c3)o2)cccc1-c1nc2ccccc2s1	3.7%
CSc1nc2sc3c(c2c(=O)[nH]1)CCCC3	6.2%
COc1ccc(C2=NC(=Cc3cccc4ccccc34)C(=O)O2)cc1	108%
CCOC(=O)/C=C/C(=O)Nc1sc(C)c(C)c1C(N)=O	-2%
COc1ccc(/C(N)=N/OC(=O)c2ccc(C)cc2)cc1	-20.8%
O=C(Nc1ccc(Br)cc1)C1C(c2ccccc2)=C1c1ccccc1	-6.7%

SMILES	displacement
Cc1ccccc1NC(=O)c1c(NC(=O)c2ccccc2C)sc2c1CCCCC2	13%
COc1ccccc1NC(=O)CSc1ncn[nH]1	2.5%
COc1cc(C2C3=C(CC(C)(C)CC3=O)OC3=C2C(=O)CC(C)(C)C3)cc(OC)c1OC(C)=O	-1.3%
O=C(C1=C(O)C(=O)N(c2nncs2)C1c1cccc([N+](=O)[O-])c1)c1cccs1 (stereo not given)	7.1%
Cc1[nH]c(=O)c(C(=O)/C=C/c2cccs2)c2c1CCCC2	119%
COc1cc2nc(-c3ccc([N+](=O)[O-])c(C)c3)oc(=O)c2cc1OC	-11.4%
O=c1/c(=C\c2ccc(OCc3cccc4ccccc34)cc2)sc2nc3ccccc3n12	11.6%
O=C(Nc1ccccc1F)c1cncc(Br)c1	3.9%
O=C(Nc1ccc(-c2nc3ccccc3s2)cc1)c1cc2ccccc2o1	-6.9%
C/C(=N\NC(=O)c1cc2ccccc2cc1O)c1ccco1	10%
COc1ccc(C(=O)CN2CCN(CCN3C(=O)c4cccc5cccc(c45)C3=O)CC2)cc1	9.4%
COc1ccccc1NC(=O)c1ccc(Br)o1	1%
O=C(NCC1CCCO1)/C(=C/c1ccc(-c2ccccc2Cl)o1)NC(=O)c1ccccc1 (stereo not given)	19.7%
Cc1ccccc1NC(=O)CN(c1ccc(Oc2ccccc2)cc1)S(C)(=O)=O	1.7%
Cc1cc(C)c2[nH]c(O)c(N=NC(=O)c3cccc([N+](=O)[O-])c3)c2c1	-0.6%
CCOC(=O)C1=CN(c2ccc(F)cc2)C=C(C(=O)OCC)C1c1cc(OC)c(OC)c(OC)c1	-2.3%
COC(=O)c1sccc1NC(=O)c1cc(-c2cccs2)nc2ccccc12	60.4%
CC(=O)c1cccc(NC(=O)/C(=C\c2cccnc2)NC(=O)c2ccccc2)c1	-5.3%
O=[N+]([O-])c1ccc(/C=N\Nc2nc(-c3ccccc3)c3cc(Cl)ccc3n2)o1	-5.3%
O=C1c2ccccc2C(=O)C12OC(c1ccc(Br)cc1)C1(C(=O)c3ccccc3C1=O)C2c1ccc(F)cc1 (stereo not given)	2.6%
NC1=NC(=O)/C(=C/c2ccc(-c3ccc([N+](=O)[O-])cc3Br)o2)S1	-5.3%
Cc1cc([N+](=O)[O-])ccc1-c1ccc(C(=O)Nc2ccc3oc(-c4ccccc4)nc3c2)o1	116%
CCOC(=O)c1c(NC(=O)C(Cl)(Cl)Cl)sc2c1CCC2	-3.5%
Cc1ccc(OCCn2cc(C=C3C(=O)NC(=O)NC3=O)c3ccccc32)cc1C	79.3%
CCN1C(=O)c2cccc3c(NC(=O)c4ccc(S(=O)(=O)N5CCOCC5)cc4)ccc1c23	8.7%
Cc1ccccc1C(=O)Nc1cccc(NC(=O)c2ccc(-c3cccc(Cl)c3)o2)c1	0.6%
COc1cc(/C=c2/sc3nc4ccccc4n3c2=O)cc(Br)c1OCc1ccccc1	1.8%

SMILES	displacement
COc1cc(/C=c2/sc3nc4ccccc4n3c2=O)ccc1OCc1nn[nH]n1	5.2%
COc1ccccc1-c1coc2c(CN3CCN(C)CC3)c(O)ccc2c1=O	-1.3%
COc1cc(CN=Cc2c(O)n(-c3ccc(F)cc3)c(=O)[nH]c2=O)cc(OC)c1	84.7%
O=C(O)CCC(=O)Nc1ccc2nn(-c3ccccc3)nc2c1	3.6%
CCN1CCc2c(sc(NC(=O)Nc3ccc(Cl)cc3)c2C(N)=O)C1	21.3%
O=C1OC(c2ccc(Cl)cc2)=C/C1=C\c1ccc2c(c1)OCO2	-19.4%
CCCCOP(=O)(OCCCC)C(Nc1ccccc1)c1ccc(OC)cc1 (stereo not given)	52.1%
COc1ccc(C(=O)NNC(=O)c2cccc(C)c2O)cc1OC	-1.1%
Cc1ccc(N2C(=O)c3ccc(C(=O)Nc4cccc(C)c4C)cc3C2=O)c(C)c1	6.6%
O=C1/C(=C/c2c3ccccc3nc3ccccc23)Sc2ccccc21	-0.5%
CSc1nc(-c2ccccc2)nc2[nH]c(-c3ccccc3)cc(=O)c12	44.4%
CC(=O)Nc1ccc(/C=C(/C#N)C(=O)N/N=C/c2ccc(NC(C)=O)cc2)cc1	110%
COc1ccccc1/C=C1\SC(=S)N(C2CCS(=O)(=O)C2)C1=O (stereo not given)	137%
Cc1ccc(/C=C/C(=O)Nc2ccc([N+](=O)[O-])cc2)o1	11.8%
COc1ccc(OC)c(/C=C2/C=C(c3ccccc3)OC2=O)c1	-24.5%
Cc1cc(C)cc(CC2CC(=O)N(c3ccc(Br)cc3)C2=O)c1 (stereo not given)	-8%
CN(C)c1ccc(NS(=O)(=O)c2ccccc2[N+](=O)[O-])cc1	9.8%
COC(=O)c1ccc(C(=O)OC)c(NC(=O)/C=C/c2ccc(Cl)cc2)c1	-6.4%
O=C(Nc1ccc2oc(-c3ccc(Cl)cc3Cl)nc2c1)c1ccc2c(c1)OCCO2	2.1%
Nc1c(Cc2ccccc2)ccc2c1C(=O)c1ccccc1C2=O	10.3%
CCOC(=O)C1=C(C)NC(=O)CC1c1ccccc1I (stereo not given)	-10.7%
Cc1cc(NC(=O)c2ccc(-c3ccc(Br)cc3)o2)ccc1NC(=O)c1ccco1	-2.6%
CCOC(=O)c1ccc(N/C=C/C(=O)c2cccs2)cc1	14.1%
Cc1ccc(-c2ccc(OCC(=O)N3CCCc4ccccc43)cc2)cc1	59.3%
COc1cc(/C=C2\C(=O)NC(=O)N(c3ccc(Cl)cc3)C2=O)cc(Cl)c1OC	-2.2%
COc1ccc(OC(C)C(=O)Nc2ccc3c(c2)OCCO3)cc1 (stereo not given)	-4.5%
CC(C)OC(=O)c1ccc(NC(=O)c2cccc(Br)c2)cc1	69.2%

SMILES	displacement
CCc1ccccc1NC1=C(Cl)C(=O)N(c2ccc(C)cc2C)C1=O	16.8%
O=C(O)C(Cc1ccccc1)N1C(=O)/C(=C/c2ccc(Br)cc2)SC1=S (stereo not given)	11.6%
CCOc1cc(C2NC(=S)NC(C)=C2C(=O)Nc2ccc(Cl)cc2)ccc1O (stereo not given)	-3.2%
C/C(=N/NC(=O)c1sc2cc(F)ccc2c1Cl)c1cccs1	132%
Cc1ccsc1/C=C(\C#N)c1nc(-c2cc3cc(Br)ccc3oc2=O)cs1	-10.8%
Cc1ccc(-c2csc(-c3cc4cc([N+](=O)[O-])ccc4oc3=O)n2)cc1	-7.9%
COc1cccc(/C=C/c2cc(C(F)(F)F)[nH]c(=O)n2)c1OC	121%
COc1ccccc1CNC(=O)c1cccc(Cl)c1	-6.1%
CCC(C)(C)C1CCc2c(sc(NC(=O)c3cnccn3)c2C(=O)OC)C1 (stereo not given)	6.1%
O=[N+]([O-])c1ccc(-c2ccc(/C=C/c3ccc4ccccc4n3)o2)cc1	14.8%
C=CCc1ccccc1OCCOc1cccc(/C=c2\sc3nc4ccccc4n3c2=O)c1	13.4%
O=C1C(=Cc2ccc(Oc3ccc([N+](=O)[O-])cn3)cc2)C(=O)c2ccccc21	4.6%
CCOC(=O)C1=C(O)/C(=C/c2ccc(OCC)cc2)SC1=Nc1ccc([N+](=O)[O-])cc1	122%
COc1cc(/C=C(/C#N)c2nc3ccccc3[nH]2)c([N+](=O)[O-])cc1OCCC(C)C	69.6%
O=C(CSc1nc2ccc([N+](=O)[O-])cc2s1)N1CCOCC1	1.4%
C=CCN1C(=O)/C(=C\c2ccc(C(=O)OC)cc2)SC1=S	7.8%
CCOc1ccc(C(=O)Nc2cccc(C(C)=O)c2)cc1	9%
Cc1c(Cl)cccc1N1C(=O)c2ccccc2C1=O	7.1%
COc1ccccc1C1=N/C(=C\c2ccc3c(c2)OCO3)C(=O)O1	111%
COc1ccc([N+](=O)[O-])cc1NCc1cccnc1	3.1%
Cc1cccc(NC(=O)C2C(C(=O)O)C3C=CC2C32CC2)c1 (stereo not given)	-1.1%
C=C(C)CSc1nc2sc3c(c2c(=O)n1CC(=C)C)CC(C)(C)OC3	-10.4%
O=C1ON=C(c2ccccc2)/C1=C/c1ccc(Br)s1	70.8%
O=C(Nc1ccncc1)c1cc2c(ccc3ccccc32)oc1=O	9.6%
